# Reference: PubChem BioAssay
# Several values for one entry are separate records, joined by “and”; a condition that tells them apart may be missing. Equal values may be shown once. Activity calls are given as the source filed them.
# What was measured:
# [1] = E. coli DRC41 culture turbidity changes, primary screen, E. coli filamentation inducer project, strain DRC41, OD650, 48 h (AID 1152);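 also: E. coli MC1000 strain DRC41 lacking acrAB efflux pump and sulA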; settings: E. coli DRC41 (acrAB sulA), higher = more signal, called active from +8 up or from −8 down
# [2] = small-molecule binders of probe aLefty1, primary screen, biochemical, small-molecule microarray, 635/667 nm fluorescence (AID 1153); settings: higher = more signal;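 also: score merges spot fluorescence with signal-to-noise ratio from the scanned slide images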
# [3] = PSAC antagonists in infected red cells, primary screen, cell-based, P. falciparum Indochina, OD700, 1 h (AID 1154); settings: P. falciparum Indochina infected RBC osmotic lysis, higher = more signal, called active from +8 up or from −8 down
# [4] = PSAC antagonists in infected red cells, primary screen, cell-based, P. falciparum Indochina, OD700, 2 h (AID 1155);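 also: lysis reports solute entry through the parasite surface anion channel PSAC; channel blockers reduce lysis of infected cells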; settings: P. falciparum Indochina infected erythrocytes, osmotic lysis OD700; higher = more signal, called active from +8 up or from −8 down
# [5] = osmotic lysis modulators in infected erythrocytes, primary screen, PSAC antagonist project, cell-based, P. falciparum Indochina, OD700, 3 h (AID 1156); settings: higher = more signal, called active from +8 up or from −8 down
# [6] = PSAC antagonists in infected red cells, primary screen, cell-based, P. falciparum Indochina, OD700, 18 h (AID 1157); settings: P. falciparum Indochina infected erythrocytes, osmotic lysis OD700, 18 h; higher = more signal, called active from +8 up or from −8 down
# [7] = modulators of S6 phosphorylation in cells, primary screen, cell-based, A549, cytoblot, luminescence, serum-stimulated (AID 1158); settings: A549 phospho-S6 cytoblot, 5 h, higher = more signal;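 also: serum-stimulated A549 lung adenocarcinoma cells; signal is phosphorylated S6 detected by cytoblot immunostaining with HRP secondary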
# [8] = target: NADPH oxidase 2 (Homo sapiens) (UniProt P04839); test: NOX2-dependent H2O2 signal modulators, primary screen, NOX inhibitor project, cell-based, HEK293-NOX2, PMA-stimulated, Amplex Red fluorescence (AID 1159); settings: 45 min, higher = more signal, called active from +8 up or from −8 down; also: test concentration not given here
# [9] = target: NADPH oxidase 4 (Homo sapiens) (UniProt Q9NPH5); test: NOX4-dependent H2O2 signal modulators, primary screen, NOX inhibitor project, cell-based, HEK293-NOX4, tetracycline-induced, Amplex Red fluorescence (AID 1160); settings: 45 min, higher = more signal, called active from +8 up or from −8 down
# [10] = target: NADPH oxidase 5 (Homo sapiens) (UniProt Q96PH1); test: NOX5-dependent H2O2 signal modulators, primary screen, NOX inhibitor project, cell-based, HEK293-NOX5, Amplex Red fluorescence (AID 1161); settings: HEK293-NOX5, ionomycin, 45 min, higher = more signal
# [11] = A549 cell viability effects, profiling panel, calcein-AM fluorescence, 48 h, basal (AID 1162); settings: higher = more signal; also: test concentration not given here
# [12] = adipocyte viability effects, profiling panel, cell-based, 3T3-L1 adipocytes, calcein-AM fluorescence, 48 h, basal (AID 1163); settings: 3T3-L1 adipocytes viability, higher = more signal; also: test concentration not given here
# [13] = HepG2 cell viability effects, profiling panel, calcein-AM fluorescence, 48 h, basal (AID 1164); settings: higher = more signal; also: test concentration not given here
# [14] = MM1S cell viability effects, profiling panel, calcein-AM fluorescence, 48 h, basal (AID 1165); settings: higher = more signal;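 also: viability of MM1S multiple myeloma cells under basal unstimulated conditions; test concentration not given here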
# [15] = basal RPMI8226 viability, no added stimulus, profiling panel, cell-based, calcein-AM fluorescence, 48 h, PK04 Diversity Set (AID 1166); settings: RPMI8226 myeloma viability, higher = more signal;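 also: cells grown under basal conditions without added stimulus; test concentration not given here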
# [16] = basal HepG2 mitochondrial membrane potential changes, profiling panel, cell-based, JC-1 fluorescence, 24 h, 100 nL compound (AID 1167); settings: higher = more signal; also: test concentration not given here
# [17] = basal 3T3-L1 adipocyte mitochondrial potential changes, profiling panel, cell-based, JC-1 fluorescence, 3T3-L1 adipocytes, 24 h, 100 nL compound (AID 1168); settings: JC-1 mitochondrial fluorescence, higher = more signal, called active from +8 up or from −8 down; also: test concentration not given here
# [18] = basal RPMI8226 mitochondrial membrane potential changes, profiling panel, cell-based, JC-1 fluorescence, 24 h, 100 nL compound (AID 1169); settings: RPMI8226 myeloma, JC-1 mitochondrial potential fluorescence, higher = more signal; also: test concentration not given here
# [19] = basal MM1S mitochondrial membrane potential changes, profiling panel, cell-based, JC-1 fluorescence, 24 h, 100 nL compound (AID 1170); settings: higher = more signal; also: test concentration not given here
# [20] = A549 lung cancer cell viability effects, profiling panel, resazurin fluorescence, 24 h, PK04 Diversity Set (AID 1171); settings: higher = more signal, called active from +8 up or from −8 down; also: test concentration not given here
# Chain of NADPH oxidase 2 (Homo sapiens) (P04839 whole entry, looked up): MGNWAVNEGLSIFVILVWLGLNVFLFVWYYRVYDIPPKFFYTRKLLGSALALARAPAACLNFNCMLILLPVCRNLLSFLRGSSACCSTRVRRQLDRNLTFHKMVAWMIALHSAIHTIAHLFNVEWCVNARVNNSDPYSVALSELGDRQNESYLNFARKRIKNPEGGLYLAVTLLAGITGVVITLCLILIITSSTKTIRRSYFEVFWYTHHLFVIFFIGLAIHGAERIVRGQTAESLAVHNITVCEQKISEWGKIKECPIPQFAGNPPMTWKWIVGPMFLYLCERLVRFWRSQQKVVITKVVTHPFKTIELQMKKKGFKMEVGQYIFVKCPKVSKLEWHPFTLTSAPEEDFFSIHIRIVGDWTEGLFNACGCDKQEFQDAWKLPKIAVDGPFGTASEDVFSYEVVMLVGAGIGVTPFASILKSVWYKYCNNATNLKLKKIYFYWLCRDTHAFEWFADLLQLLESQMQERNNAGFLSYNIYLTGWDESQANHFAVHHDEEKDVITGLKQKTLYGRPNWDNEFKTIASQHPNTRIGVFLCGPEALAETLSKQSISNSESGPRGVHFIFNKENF
# Chain of NADPH oxidase 5 (Homo sapiens) (Q96PH1 whole entry, looked up): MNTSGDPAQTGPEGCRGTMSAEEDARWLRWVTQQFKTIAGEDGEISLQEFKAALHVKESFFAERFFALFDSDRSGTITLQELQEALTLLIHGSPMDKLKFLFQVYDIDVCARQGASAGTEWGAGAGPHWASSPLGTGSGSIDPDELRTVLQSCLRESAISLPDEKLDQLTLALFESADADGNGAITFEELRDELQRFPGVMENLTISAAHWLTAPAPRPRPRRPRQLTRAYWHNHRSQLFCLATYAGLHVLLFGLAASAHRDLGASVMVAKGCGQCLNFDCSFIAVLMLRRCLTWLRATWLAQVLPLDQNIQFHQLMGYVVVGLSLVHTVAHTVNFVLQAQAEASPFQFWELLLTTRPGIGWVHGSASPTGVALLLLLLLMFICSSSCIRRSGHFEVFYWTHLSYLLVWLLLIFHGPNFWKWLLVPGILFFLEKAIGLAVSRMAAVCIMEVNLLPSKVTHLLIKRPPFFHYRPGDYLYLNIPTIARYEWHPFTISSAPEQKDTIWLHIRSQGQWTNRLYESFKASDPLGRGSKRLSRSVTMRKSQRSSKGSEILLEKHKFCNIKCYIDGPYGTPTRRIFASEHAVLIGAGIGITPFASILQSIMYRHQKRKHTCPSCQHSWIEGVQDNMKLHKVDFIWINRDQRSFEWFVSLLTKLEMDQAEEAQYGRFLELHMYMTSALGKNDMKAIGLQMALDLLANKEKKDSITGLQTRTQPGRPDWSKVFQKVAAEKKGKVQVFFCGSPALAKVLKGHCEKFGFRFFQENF
# Chain of NADPH oxidase 4 (Homo sapiens) (Q9NPH5 whole entry, looked up): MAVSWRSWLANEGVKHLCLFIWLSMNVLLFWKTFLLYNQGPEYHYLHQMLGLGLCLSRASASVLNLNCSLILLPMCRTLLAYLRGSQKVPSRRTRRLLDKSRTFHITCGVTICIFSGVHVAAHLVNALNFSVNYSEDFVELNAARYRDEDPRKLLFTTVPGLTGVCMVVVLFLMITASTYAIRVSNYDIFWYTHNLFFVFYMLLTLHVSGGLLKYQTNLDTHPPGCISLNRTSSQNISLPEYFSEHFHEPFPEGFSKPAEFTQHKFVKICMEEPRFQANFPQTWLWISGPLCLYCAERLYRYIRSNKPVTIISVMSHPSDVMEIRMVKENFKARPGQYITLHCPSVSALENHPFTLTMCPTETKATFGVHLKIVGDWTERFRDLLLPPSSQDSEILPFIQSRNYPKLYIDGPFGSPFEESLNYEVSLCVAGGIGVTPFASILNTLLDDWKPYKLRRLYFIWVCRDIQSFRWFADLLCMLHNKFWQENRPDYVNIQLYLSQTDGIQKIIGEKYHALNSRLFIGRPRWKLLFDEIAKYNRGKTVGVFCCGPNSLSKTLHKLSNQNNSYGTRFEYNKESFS
SMILES,z-score [1],composite z-score [2],z-score [3],z-score [4],z-score [5],z-score [6],z-score [7],z-score [8],z-score [9],z-score [10],z-score [11],z-score [12],z-score [13],z-score [14],z-score [15],z-score [16],z-score [17],z-score [18],z-score [19],z-score [20]
COC(=O)[C@@]1(Cc2ccc(F)cc2)[C@H]2c3cc(C(=O)N4CCCC4)n(Cc4c(CO)[nH]cc(C)c4=O)c3C[C@H]2CN1C(=O)c1ccccc1,-1.7 (inactive) and -1.76 (inactive),1.63 and 0.0811,1.02 (inactive) and 1.15 (inactive),0.148 (inactive) and 0.543 (inactive),0.63 (inactive) and 0.306 (inactive),0.398 (inactive) and 0.57 (inactive),-0.52 and -0.213,0.636 (inactive) and 0.617 (inactive),-1.58 (inactive) and -0.346 (inactive),-2.05 and -0.222,-1.51 and -0.994,0.284 and -0.41,-0.272 and -0.426,-1.2 and -0.26,-1.34 and -0.473,1.07 and 0.498,-0.217 (inactive) and -1.18 (inactive),-0.409 and 0.893,0.1 and 0.277,-0.133 (inactive) and 2.11 (inactive)
CCN1C(=O)[C@H]2[C@H]3[C@H](O)[C@H](O)CC(=NOC)[C@@H]3CC[C@H]2C1=O,-0.589 (inactive),-0.0654,0.637 (inactive),0.628 (inactive),0.47 (inactive),0.269 (inactive),0.815,-0.0884 (inactive),0.545 (inactive),-0.274,0.357,-0.344,-0.0225,-0.106,0.887,0.459,1.7 (inactive),0.0805,-0.218,-0.562 (inactive)
C[C@@H]1CC[C@H]2C(=O)N3[C@@H](CC[C@@H](C)[C@@H]3c3ccc(-c4ccco4)cc3)C(=O)N2[C@H]1c1ccc(-c2ccco2)cc1,-0.581 (inactive) and 0.529 (inactive),0.0927 and 0.38,0.91 (inactive) and 0.469 (inactive),-0.0315 (inactive) and -0.262 (inactive),0.0919 (inactive) and 1.71 (inactive),-0.364 (inactive) and -0.853 (inactive),-0.146 and -0.115,0.331 (inactive) and 0.931 (inactive),-1.03 (inactive) and 0.685 (inactive),-0.273 and -1.03,-0.521 and 0.709,0.489 and 0.992,-0.676 and -0.195,-0.372 and -2.15,-0.537 and -1.3,-1.41 and -2.19,-0.996 (inactive) and -0.779 (inactive),0.299 and -0.414,0.863 and 0.498,-0.244 (inactive) and 1.43 (inactive)
C=CCN(C(=O)C(c1cccs1)N(C(=O)/C=C\C(=O)O)C(C)(C)CO)C(C)(C)C (stereo not given),2.48 (inactive) and 1.85 (inactive),-0.0647 and -0.103,-0.534 (inactive) and -0.537 (inactive),-1.13 (inactive) and -0.574 (inactive),-0.936 (inactive) and -0.092 (inactive),-1.37 (inactive) and -0.725 (inactive),1.6 and 0.974,-0.192 (inactive) and -0.0748 (inactive),-0.755 (inactive) and -0.588 (inactive),0.163 and 0.51,0.923 and 0.435,0.373 and 0.179,1.24 and 1.74,0.151 and 1.58,-0.161 and 0.234,1.04 and 1.38,0.19 (inactive) and 0.713 (inactive),-0.82 and 0.0107,0.0872 and 0.0595,-0.465 (inactive) and -0.596 (inactive)
CC(C)=NOCc1ccc(-c2cn([C@@H]3COC[C@H]3O)nn2)cc1,0.164 (inactive),-0.245,11.2 (active),0.536 (inactive),-0.725 (inactive),0.296 (inactive),-0.119,0.606 (inactive),0.0519 (inactive),-0.388,0.0524,0.371,0.239,-0.812,0.176,-0.32,-0.0926 (inactive),0.169,1.43,-0.207 (inactive)
C[C@@H](c1ccccc1)N1C(=O)[C@H]2[C@H]3[C@H](O)[C@H](O)CC(=O)[C@@H]3CC[C@H]2C1=O,0.212 (inactive),-0.229,0.207 (inactive),-1.39 (inactive),0.279 (inactive),-1.63 (inactive),0.732,-0.0197 (inactive),0.237 (inactive),0.776,0.0128,0.762,1.15,0.288,-1.17,0.921,2.42 (inactive),-0.438,1.65,-0.1 (inactive)
